Among the data in publication PMC7819943, “Rice protein-binding microarrays: a tool to detect cis-acting elements near promoter regions in rice” are binding signal values, retold here.

Whole data set: some 39,000 sequences, median “fluorescence intensity (a.u.)” near 4,300, cut for the highest 2% near 39,000. Shown is part of a subset that was picked to be rich in the highest values.

For the assay, the target named is T1, OsSMF1 (Oryza sativa, UniProt Q6ZLB0 1-436).
T1 sequence: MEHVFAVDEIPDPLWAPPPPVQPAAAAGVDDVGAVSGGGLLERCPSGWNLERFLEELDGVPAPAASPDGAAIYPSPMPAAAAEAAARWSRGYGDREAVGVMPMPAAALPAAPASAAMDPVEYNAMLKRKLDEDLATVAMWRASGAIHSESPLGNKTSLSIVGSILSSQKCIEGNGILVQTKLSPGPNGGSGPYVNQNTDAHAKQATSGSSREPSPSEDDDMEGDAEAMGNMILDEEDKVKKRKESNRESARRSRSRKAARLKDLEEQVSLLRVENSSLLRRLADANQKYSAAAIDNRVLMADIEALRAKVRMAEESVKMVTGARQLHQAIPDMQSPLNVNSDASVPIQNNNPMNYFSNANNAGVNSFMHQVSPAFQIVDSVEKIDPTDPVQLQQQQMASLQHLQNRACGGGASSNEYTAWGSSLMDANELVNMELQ
The experiment in a line: protein-binding microarray (RPBM); PBS, 2% BSA, 51.3 ng/ul salmon testes DNA, 50 uM zinc acetate, 200 nM TF, 25 C, 1 h; high values mean tight binding. The conditions noted are these: protein: recombinant; tags: N-terminal polyhistidine and DsRed monomer fusion (pET32a); chain copies: 2; label: CyDye5-dUTP incorporated in the synthesized complementary strand; 3' TTTTT single-stranded linker to array surface; dsDNA, one strand shown. In a few lines: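 An Axon 4000B scanner gave the binding signal as per-feature fluorescence intensity in arbitrary units. This followed washing of a custom Agilent array that had been incubated for 1 h at 25 °C with 200 nM protein in PBS, 2% BSA, salmon testes DNA and 50 µM zinc acetate. The proteins were transcription factors fused at the N-terminus to polyhistidine and DsRed, expressed in E. coli BL21-CodonPlus and purified on Ni–NTA.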
On to “GTTTTGGTATTGGCTATAAAATGACATGGATGTTATTGGACGGAGTCACCTAGTGCAG”, for which the binding signal was 4760 fluorescence intensity (a.u.).

On to “GAATGAATTGAAACAGACAATGCACACGCTTAGTCCATGACGGAGTCACCTAGTGCAG”, for which the binding signal is 28800 fluorescence intensity (a.u.). Turning to “ACGGCGACAGCGTGGAGCTCCACGACGGCAGCGACGTCGGCGGAGTCACCTAGTGCAG”, the binding signal was 3590 fluorescence intensity (a.u.). Take “TCAGTAGTTGCTTCTCGCAACGTCACAGGCTTTAGATGCACGGAGTCACCTAGTGCAG”: the binding signal is 44200 fluorescence intensity (a.u.). Regarding “TGCTTCTGATACTCACGTATATTTCATACACACGTGAATGCGGAGTCACCTAGTGCAG”, the binding signal was 3210 fluorescence intensity (a.u.). Regarding “TTGGAATGCTGAAATTATTAGGGGACTATTCAAATTGATGCGGAGTCACCTAGTGCAG”, the binding signal is 39200 fluorescence intensity (a.u.). The value for “AGTAATTAAAATTTAAGAGGCAAAATTACGTGTGAATTTGCGGAGTCACCTAGTGCAG” was 4130 fluorescence intensity (a.u.).

As to “GAGGGCGGTTTTGCTGATGTGGCGTTGACGTGGCGATGTTCGGAGTCACCTAGTGCAG”, the binding signal is 27700 fluorescence intensity (a.u.). For the sequence “AATGTAGGCACCATACCATGACTGTTTTCACACATTGTACCGGAGTCACCTAGTGCAG”, the binding signal was 3580 fluorescence intensity (a.u.).

Take “TCCACATGCTAATTTGTGGTGTCAGATACCTGAATACTCCCGGAGTCACCTAGTGCAG”: the binding signal is 41400 fluorescence intensity (a.u.). Under “TTCATTGACCGAGAACGATAGCACGCATCACATCAGCATCCGGAGTCACCTAGTGCAG” stands 3250 fluorescence intensity (a.u.); under “CGCCGAGCTGCCACGCTCGCGTCGCGTCCAGATGCGCGCGCGGAGTCACCTAGTGCAG”, 3680 fluorescence intensity (a.u.); under “AATATTGTGTGTTGTTGTGTTGTCATCTGATATATTTTAGCGGAGTCACCTAGTGCAG”, 6470 fluorescence intensity (a.u.).

In the case of “TTAATCACTTCTCAAACTTTTAATGCAATGACTTGTGAACCGGAGTCACCTAGTGCAG”, the binding signal was 3420 fluorescence intensity (a.u.). For the sequence “GTAACGTACGACCGTTGTCATCGTAGACGCTTCCCGGATTCGGAGTCACCTAGTGCAG”, the binding signal is 45700 fluorescence intensity (a.u.).

Take “GATGGGCTTGTGCTGACATCATCTATACGTGCTTTGCTCCCGGAGTCACCTAGTGCAG”: the binding signal is 14500 fluorescence intensity (a.u.). Turning to “TGCTACATAAGTGACACGTCAACACCACGTTGTATAAAGACGGAGTCACCTAGTGCAG”, the binding signal was 53700 fluorescence intensity (a.u.). The value for “GAGATTTGATGACTGGGATGCCACATGGACACCACGACAGCGGAGTCACCTAGTGCAG” was 13300 fluorescence intensity (a.u.). Take “CATAGATGGGCTCATCAGTAATGCTCCATATCAACACGACCGGAGTCACCTAGTGCAG”: the binding signal was 35200 fluorescence intensity (a.u.).

Consider “ATATTATATTAAATTTGTAGTTTTACGATAATATGGTAAACGGAGTCACCTAGTGCAG”, for which the binding signal was 25400 fluorescence intensity (a.u.). Take “CCTTAGACCTTCTGGATTACATCGTAAGCTGGCTTCTCCTCGGAGTCACCTAGTGCAG”: the binding signal is 3490 fluorescence intensity (a.u.).

Consider “CCGTCACGGATGACACTTATCTGTGACGGGCTATAGTTGACGGAGTCACCTAGTGCAG”, for which the binding signal is 4260 fluorescence intensity (a.u.). The value for “TCAGCTCAGCAAATTAGGATGTTTCATTAGTTAGAACAAACGGAGTCACCTAGTGCAG” was 51600 fluorescence intensity (a.u.); that for “GTTCCATTCCAATCCCATGAAAGCAACAGCGCTGCCTATCCGGAGTCACCTAGTGCAG” was 35800 fluorescence intensity (a.u.). The value for “CTTTCTTTCTTTCTTTGTGCCCAACTCTGACACGACTCACCGGAGTCACCTAGTGCAG” was 5180 fluorescence intensity (a.u.); that for “TGGTTGTATTAGGTTAATAAGCCACGTCAGTGAAAAGCACCGGAGTCACCTAGTGCAG” was 16100 fluorescence intensity (a.u.). “CATGGTATTGTTTGATGCCAACTGAATTGATACAATGTGACGGAGTCACCTAGTGCAG”: the binding signal is 20500 fluorescence intensity (a.u.). “GAGGTGGGGTGGCTTAGTGACCTCGTGTCGTAGATTGGATCGGAGTCACCTAGTGCAG”: the binding signal is 4900 fluorescence intensity (a.u.). Take “AATCTACTTCCTCCGTTTTATGTTATAAGACTTTCTAGCACGGAGTCACCTAGTGCAG”: the binding signal is 3140 fluorescence intensity (a.u.). As for “CGATCGATCGATTGTGAGCACCGAACTCCCTTAATTAGGACGGAGTCACCTAGTGCAG”, the binding signal is 3390 fluorescence intensity (a.u.). Consider “ACGATTAATTGTTTAGTAAGCGTGCTGACGTTAAACGAGACGGAGTCACCTAGTGCAG”, for which the binding signal is 3690 fluorescence intensity (a.u.). Regarding “AAAGAACGCAGCCTTAGAAGGAGACAGCTCATGGAGCAAGCGGAGTCACCTAGTGCAG”, the binding signal is 5000 fluorescence intensity (a.u.).

As for “TGAAAATCGCATACTAATTAGCTATTAGTCATGAGCTCTTCGGAGTCACCTAGTGCAG”, the binding signal was 3590 fluorescence intensity (a.u.). Turning to “TCTCGCCTACCACCAAGCTCATCTCGTTTCGTTAGCTACCCGGAGTCACCTAGTGCAG”, the binding signal is 41600 fluorescence intensity (a.u.). In the case of “TACTTTAAGTACATGTATTAGTCAGCTGATATATACCTCACGGAGTCACCTAGTGCAG”, the binding signal is 4310 fluorescence intensity (a.u.). Consider “AGGGCTATCTGCTATCTCATCTTGTATGACAAAGATTGATCGGAGTCACCTAGTGCAG”, for which the binding signal was 65500 fluorescence intensity (a.u.). “AAAATTATGTTGTCATTTTAATATATTTGAATAATACATTCGGAGTCACCTAGTGCAG”: the binding signal was 3560 fluorescence intensity (a.u.).

On to “CTAATGGGACTGCTGCTACCCTATCTTTAGTCCGGGACTACGGAGTCACCTAGTGCAG”, for which the binding signal was 3270 fluorescence intensity (a.u.). Turning to “CATCCCCAAACTCCGCCGCCGCCGCCGTCACCGCCGCTCGCGGAGTCACCTAGTGCAG”, the binding signal is 3700 fluorescence intensity (a.u.). For the sequence “CGCTTCTCTCCCTGAGCTCGGCCTCGTGTCACTGACGTCGCGGAGTCACCTAGTGCAG”, the binding signal was 4390 fluorescence intensity (a.u.).

Turning to “TTCTACAACTTGGACCATAAAACGTGTAGTTTTGTGAAATCGGAGTCACCTAGTGCAG”, the binding signal is 3570 fluorescence intensity (a.u.). Consider “TTGAAACGTAACACTTGATATATGTATACATTATCCAACCCGGAGTCACCTAGTGCAG”, for which the binding signal was 3150 fluorescence intensity (a.u.). Take “CAAGGAAGAATATGCCACCTCCACGGAGGCCGGCGGCGGCCGGAGTCACCTAGTGCAG”: the binding signal was 3710 fluorescence intensity (a.u.). With “CCATATCATATTACTCCTACATGTGTACTACATTTATATTCGGAGTCACCTAGTGCAG”, the binding signal was 3720 fluorescence intensity (a.u.). Regarding “TTCATCCTCGGCCACTCCTACGTCAAGGCCAAGAGCGGCTCGGAGTCACCTAGTGCAG”, the binding signal was 3600 fluorescence intensity (a.u.). In the case of “CTTTTCACGGATCCTAATTTTGACAGGCAAAGAAAGAAAGCGGAGTCACCTAGTGCAG”, the binding signal is 41700 fluorescence intensity (a.u.). With “TTCCTCGCCAACGTAAGCCAATAACATTGTGACGCAATCTCGGAGTCACCTAGTGCAG”, the binding signal is 5820 fluorescence intensity (a.u.).

Take “CGACGAGAAGGACACCTCCTCGGAAAAGGGAGGGCGTCGGCGGAGTCACCTAGTGCAG”: the binding signal is 44600 fluorescence intensity (a.u.). Turning to “TGGCAAATCTCATCAGCAACAGGGACCTCTTGGTGTGACTCGGAGTCACCTAGTGCAG”, the binding signal is 4290 fluorescence intensity (a.u.). The value for “AAATCACACCCACGCTCGTGCCCATTGGGTCGGGTATCCGCGGAGTCACCTAGTGCAG” was 3550 fluorescence intensity (a.u.); that for “ACATCCACAACCATCTCCACCTCACCTCGTCCATCGTCTCCGGAGTCACCTAGTGCAG” was 6010 fluorescence intensity (a.u.); that for “AGTATCAGATTCCAACTCACATGCCACGTCACATGCATGCCGGAGTCACCTAGTGCAG” was 42200 fluorescence intensity (a.u.). Under “CCGAATCCGGCCACCCCGCCGCCTCCACGCGCATCACCGCCGGAGTCACCTAGTGCAG” stands 3220 fluorescence intensity (a.u.); under “CCCCTACTATTTTCTAGGCTAGGAAGCGTGCGATCTTTTCCGGAGTCACCTAGTGCAG”, 3240 fluorescence intensity (a.u.).
